Test results as given in PubChem BioAssay (NCATS).
“And” between values parts separate entries of the source, which are not always exact repeats. Identical values can stand only once. Inconclusive results are not listed. Some structures have more than one record in an assay (separate samples or runs), and their calls can disagree. The source made the active and inactive calls. Unless noted, calls come from the whole dose curve.

Legend:
[1] = biological target: Cytochrome P450 1A2 (Homo sapiens) (UniProt P05177); assay: p450-cyp1a2 (AID 410); note: potency is the fitted concentration of half-maximal effect;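 for activity change, negative = inhibition: -100% = full effect of reference inhibitor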
Summary of the method: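 20nM CYP1A2, 100uM Luciferin-ME (=Km), 100mM KPO4; cpd 10 min RT; +NADPH regen, 60 min RT; stop/detect 20 min; luminescence. Normalized to furafylline 57 uM = full inhibition.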

[2] = NFAT Signaling Pathway (AID 444; active = well fitted curve in either direction with a large enough effect, not every such curve was filed as active;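 note: carbachol stimulus at about its EC50 of 1 µM final; % is set by controls: 0 for no effect and ±100 for the full control effect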); settings: Jurkat NFAT-bla M1, carbachol, beta-lactamase ratio, 5 h
Summary of the method: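 Jurkat cells carrying an NFAT-driven β-lactamase reporter and co-transfected muscarinic M1 receptor were treated with compound plus carbachol (1 uM final, an EC50 level) for 5 h at 37 °C. CCF4 loading followed for 1 h at RT; 460/530 nm ratio gave %activity.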

[3] = Stat Signaling Pathway (AID 446; active = well fitted curve in either direction with a large enough effect, not every such curve was filed as active;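 note: ME-180 cervical cancer cells given 40 pM IL-6 alongside compound; SIE-controlled beta-lactamase reporter measured as 460/530 nm FRET emission ratio; % is set by controls: 0 for no effect and ±100 for the full control effect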); settings: ME-180 (cervical carcinoma) SIE beta-lactamase reporter, IL-6 stimulated, 5 h
Summary of the method: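 Compound effects on IL-6-induced STAT reporter activity were measured in ME-180 cells. After overnight culture, cells were co-treated with 40 pM IL-6 for 5 hrs before beta-lactamase substrate loading at room temperature.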

[4] = biological target: Glucocorticoid receptor (Homo sapiens) (UniProt P04150); assay: GR-GFP Redistribution (AID 450;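 active = compounds whose dose series gives a full or clear partial fitted curve of increased nuclear translocation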; note: potency is the fitted concentration of half-maximal effect); settings: U2OS GR-GFP nuclear translocation, laser cytometry, 2 h
[5] = biological target: Glucocorticoid receptor (Homo sapiens) (UniProt P04150); assay: GR-EFC Redistribution (AID 451); settings: CHO-K1 GR-EFC translocation, beta-gal luminescence, 2 h; note: potency is the fitted concentration of half-maximal effect
Summary of the method: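 CHO-K1 cells stably expressing nuclear-localized β-gal enzyme acceptor and GR fused C-terminally to the enzyme donor fragment; ligand-driven nuclear translocation restores β-gal by complementation. Compounds titrated up to 46 uM final, 2 h at 37 °C; luminescence read.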

[6] = biological target: Mitogen-activated protein kinase 10 (Mus musculus) (UniProt Q61831); assay: JNK3 AlphaScreen Assay (AID 530; active = well fitted curve in either direction with a large enough effect, not every such curve was filed as active;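 note: kinase came from lysate of stimulated human HepG2 cells; signal reports phosphorylation of biotinylated GST-cJun 1-79 at Ser73 with 10 µM ATP; % is set by controls: 0 for no effect and ±100 for the full control effect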)
Summary of the method: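 Biotinylated GST-cJun(1-79) served as substrate for JNK3 in HepG2 lysates stimulated with IL-1beta and TNF-alpha. ATP was 10 uM final, pH 7.6. Ser73 phosphorylation was quantified by AlphaScreen (680 nm excitation).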

[7] = at 38 µM (top of the series) unless noted

Chain of Glucocorticoid receptor (Homo sapiens) (P04150 whole entry, looked up, the tested form may be a part): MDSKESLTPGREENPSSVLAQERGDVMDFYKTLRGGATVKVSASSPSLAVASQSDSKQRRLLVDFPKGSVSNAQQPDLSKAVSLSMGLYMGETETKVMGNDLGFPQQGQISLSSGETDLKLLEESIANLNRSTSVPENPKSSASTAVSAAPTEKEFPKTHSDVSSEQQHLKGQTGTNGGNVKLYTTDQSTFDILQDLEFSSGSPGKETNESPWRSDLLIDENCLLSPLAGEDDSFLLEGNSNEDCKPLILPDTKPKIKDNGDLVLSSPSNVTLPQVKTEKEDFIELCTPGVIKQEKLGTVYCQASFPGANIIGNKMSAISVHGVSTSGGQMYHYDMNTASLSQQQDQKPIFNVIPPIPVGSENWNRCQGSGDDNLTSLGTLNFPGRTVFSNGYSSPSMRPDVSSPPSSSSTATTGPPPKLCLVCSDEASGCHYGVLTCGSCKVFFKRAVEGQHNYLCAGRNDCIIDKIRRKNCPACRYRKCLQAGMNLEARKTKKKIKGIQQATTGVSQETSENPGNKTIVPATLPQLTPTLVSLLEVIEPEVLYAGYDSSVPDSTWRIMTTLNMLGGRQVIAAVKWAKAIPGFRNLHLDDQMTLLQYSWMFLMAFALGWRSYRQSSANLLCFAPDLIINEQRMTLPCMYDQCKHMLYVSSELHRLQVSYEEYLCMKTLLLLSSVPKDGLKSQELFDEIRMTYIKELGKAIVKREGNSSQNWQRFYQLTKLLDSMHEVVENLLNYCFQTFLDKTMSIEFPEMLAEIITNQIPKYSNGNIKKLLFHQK
Chain of Cytochrome P450 1A2 (Homo sapiens) (P05177 whole entry, looked up): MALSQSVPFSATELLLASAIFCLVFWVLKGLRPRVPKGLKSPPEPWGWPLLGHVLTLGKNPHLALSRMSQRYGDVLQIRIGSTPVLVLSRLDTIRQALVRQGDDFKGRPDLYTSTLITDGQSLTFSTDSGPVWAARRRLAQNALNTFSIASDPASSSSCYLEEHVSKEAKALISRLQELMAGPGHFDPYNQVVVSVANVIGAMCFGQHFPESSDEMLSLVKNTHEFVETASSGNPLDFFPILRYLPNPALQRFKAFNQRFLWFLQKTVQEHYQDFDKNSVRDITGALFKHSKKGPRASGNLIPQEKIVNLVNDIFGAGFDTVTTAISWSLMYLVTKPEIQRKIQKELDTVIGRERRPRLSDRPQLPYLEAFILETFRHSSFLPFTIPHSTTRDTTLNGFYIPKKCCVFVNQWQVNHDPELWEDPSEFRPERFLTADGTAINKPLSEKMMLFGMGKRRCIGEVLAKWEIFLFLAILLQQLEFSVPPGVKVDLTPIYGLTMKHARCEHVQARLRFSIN

Structure (SMILES) | Potency [1] | activity change, negative = inhibition [2, 7] | activity, negative = inhibition [3, 7] | Potency [4] | Potency [5] | outcome [6] | activity change, negative = inhibition ([2]; at 17.2 µM (top of the series)) | activity change, negative = inhibition ([2]; at 38 µM (top of the series)) | activity, negative = inhibition ([3]; at 17.2 µM (top of the series)) | activity, negative = inhibition ([3]; at 38 µM (top of the series))
O=C(O)C1=CCNCC1 | inactive | -0.658% (inactive) | 16.7% (inactive) | > 46 µM (inactive) | > 46 µM (inactive) | inactive | – | – | – | –
O=C(N[C@@H](Cc1ccccc1)C(=O)CCl)OCc1ccccc1 | 3.16 µM (active) | -11.8% (active) | -59.3% (active) | > 46 µM (inactive) | > 46 µM (inactive) | – | – | – | – | –
O=C(O)Cc1ccc(O)c(O)c1 | inactive | 12.7% (inactive) | 18.6% (inactive) | > 46 µM (inactive) | > 46 µM (inactive) | – | – | – | – | –
CCCn1c(=O)c2[nH]c(C3CCCC3)nc2n(CCC)c1=O | 1.26 µM (active) and 251 nM (active) | – | – | > 46 µM (inactive) and > 20.6 µM (inactive) | > 46 µM (inactive) | inactive | 11.5% (inactive) | -0.836% (inactive) | -4.29% (inactive) | -11.4% (inactive)
O=C1Nc2ccc(I)cc2/C1=C/c1cc(Br)c(O)c(Br)c1 | 2.51 µM (active) and 794 nM (active) | -120% (active) | – | > 46 µM (inactive) | > 46 µM (inactive) | – | – | – | – | –
Nc1nc2ccc(Cl)cc2c2nc(-c3ccco3)nn12 | 631 nM (active) and 63.1 nM (active) | 19.6% (inactive) | 3.22% (inactive) | > 46 µM (inactive) | > 46 µM (inactive) | inactive | – | – | – | –
NCCS(=O)O | inactive | 3.37% (inactive) | -6.03% (inactive) | > 46 µM (inactive) | > 46 µM (inactive) | inactive | – | – | – | –
Fc1ccc(CN(C2=NCCN2)c2c(Cl)cccc2Cl)cc1 | inactive | -21.2% (inactive) | -4.64% (inactive) | > 46 µM (inactive) | > 46 µM (inactive) | inactive | – | – | – | –
O=C1Cc2c([nH]c3ccc(Br)cc23)-c2ccccc2N1 | 1.26 µM (active) and 158 nM (active) | -74.4% (active) | -29.2% (active) | > 46 µM (inactive) | > 46 µM (inactive) | inactive | – | – | – | –
Cn1cc(C(=O)OCC2CCN(CCNS(C)(=O)=O)CC2)c2ccccc21 | 12.6 µM (active) and 15.8 µM (active) | -2.1% (inactive) | -18.9% (inactive) | > 46 µM (inactive) | > 46 µM (inactive) | inactive | – | – | – | –
Cc1cccc(C(=O)NCN2CCN(c3ccccc3C#N)CC2)c1 | 15.8 µM (active) and 20 µM (active) | -27.4% (inactive) | -3.73% (inactive) | > 46 µM (inactive) | > 46 µM (inactive) | – | – | – | – | –
CC(=O)NCCc1c[nH]c2ccc(O)cc12 | 15.8 µM (active) | 7.32% (inactive) | -51.8% (inactive) | > 46 µM (inactive) | > 46 µM (inactive) | inactive | – | – | – | –
CC(C)Cn1c(=O)n(C)c(=O)c2[nH]cnc21 | 20 µM (active) | -7.31% (inactive) | -25.6% (inactive) | > 46 µM (inactive) | > 46 µM (inactive) | inactive | – | – | – | –
CC(C)(C)c1cc(/C=C(\C#N)C(N)=S)cc(C(C)(C)C)c1O | 12.6 µM (active) | -95.5% (active) | – | > 46 µM (inactive) | > 46 µM (inactive) | – | – | – | – | –
COc1ccc(-c2ccc(N)[n+](CCCC(=O)O)n2)cc1 | inactive | – | 5.04% [at 17.2 µM] (inactive) | > 46 µM (inactive) and > 20.6 µM (inactive) | > 46 µM (inactive) and > 20.6 µM (inactive) | – | 1.69% (inactive) | 4.41% (inactive) | – | –
COc1cc(/C=C(\C#N)C(=O)c2ccc(O)c(O)c2)cc(I)c1O | 15.8 µM (active) | 8.66% (inactive) | – | > 46 µM (inactive) | > 46 µM (inactive) | – | – | – | – | –
O=c1[nH]c2cc(Cl)ccc2c(O)c1-c1ccc(Oc2ccccc2)cc1 | 10 µM (active) | -0.707% (inactive) | -10.1% (inactive) | > 46 µM (inactive) | > 46 µM (inactive) | – | – | – | – | –
N[C@H](C(=O)O)c1cc(O)cc(O)c1 | inactive and 31.6 µM (active) | -1.35% (inactive) | 9.71% (inactive) | > 46 µM (inactive) | > 46 µM (inactive) | inactive | – | – | – | –
O=C(O)c1cccnc1C(=O)O | inactive | -4.14% (inactive) | -7.1% (inactive) | – | – | inactive | – | – | – | –
NC(N)=NC(N)=Nc1cccc(Cl)c1 | inactive | 7.69% (inactive) | 15.9% (inactive) | > 46 µM (inactive) | > 46 µM (inactive) | inactive | – | – | – | –
